Data reported in article PMC5540273 (PLoS ONE, 2017).

These compounds were tested on CSNK1G1. Conditions: concentration: 1 μM, replicates: in singlicate; n = 1.
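Also: KINOMEscan kinase panel screen.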

Compound | %Inh
O=c1cc(N2CCOCC2)nc2n(Cc3cccc(Cl)c3Cl)c(C3CC3)nn12 [GSK2358994] | 0%
CCc1nc(-c2cccc(C)c2)c(-c2ccnc(NCc3ccccc3)c2)s1 | 0%
COc1cc2c(cc1OCCN1CCN(C)CC1)ncc1c3ccc(C#N)cc3[nH]c21 | 0%
NCC(NC(=O)c1cc(-c2cn[nH]c2)c(-c2ccnc3[nH]ccc23)s1)c1ccccc1.O=C(O)C(F)(F)F.O=C(O)C(F)(F)F (stereo not drawn) [GSK1325775] | 55%
O=c1cc(N2CCOCC2)nc2n(Cc3cccc4ccccc34)ccn12 [GSK2333389] | 0%
O=C(Nc1n[nH]c2cc(-c3cccc(F)c3)ccc12)C1CC1 [SB-735464] | 0%
C[C@@H](Oc1cc(-n2cnc3ccc(NC(=O)NC(C)(C)C)cc32)sc1C(N)=O)c1ccccc1Cl [GSK346294] | 0%
Cn1ccc2ncnc(Oc3ccc(NC(=O)Nc4ccncc4)c(Cl)c3)c21 | 0%
Nc1nc(-c2ccc3c(N)n[nH]c3c2)cc(N2CCCC2)n1 [GSK2227430] | 0%
O=C(NOCC1CC1)c1ccc(F)c(F)c1Nc1ccc(I)cc1Cl | 0%
Cn1cc(-c2ccc3c(c2)CCN3C(=O)Cc2ccccc2Cl)c2c(N)ncnc21 [GSK2608885] | 25%
COc1ccc(S(=O)(=O)NC2CCN(c3cc(C)nc(Nc4cccc(C#N)c4)n3)CC2)cc1.O=C(O)C(F)(F)F [GSK1653539] | 12%
Cc1ccc(C(=O)NCC(N)=O)cc1-n1c(C)cc(OCc2ccc(F)cc2F)c(Br)c1=O | 22%
N#Cc1ccc(-c2cc(-c3c[nH]nc3-c3ccccn3)ccn2)cc1 [GW693028] | 8%
Fc1ccc(-c2ncn(CCCN3CCOCC3)c2-c2cccnc2)cc1 [SB-211743] | 0%
COc1cc2ncn(-c3cc(OCc4sccc4Cl)c(C(N)=O)s3)c2cc1OC [GSK448459] | 4%
O=C(NCCNc1ccnc(Nc2ccc(F)cc2)n1)c1cc2ccccc2s1 [GSK1379874] | 0%

Compound | %Inh
CCc1ccnc(/C=C/c2n[nH]c3cc(Sc4ccccc4C(=O)NC)ccc23)c1 | 0%
Cc1nnc(-c2ccc3ncc(-c4ccc(S(C)=O)cc4)n3c2)o1 (stereo not drawn) | 24%
CCn1cnc2c(N)ncnc21 [GW345098] | 9%
Nc1nccc(-c2c(-c3ccc(F)cc3)ncn2C2CCN(CC(F)(F)F)CC2)n1 [SB-236560] | 0%
O=C(NCCNc1ccnc(Nc2ccc(F)cc2)n1)Nc1ccccc1F [GSK1379880] | 1%
O=c1cc(N2CCOCC2)nc2n(Cc3cccc(C(F)(F)F)c3)ccn12 [GSK2297543] | 13%
COc1ccc(Nc2nccc(N3CCC(NC(=O)Nc4cc(C)ccc4C)C3)n2)cc1 (stereo not drawn) [GSK1379741] | 0%
O=C1NC(=O)C(N2CCc3ccccc32)=C1c1cccc(Cl)c1 [SB-408010] | 5%
Cc1c(Cn2c(C)nn3c(=O)cc(N4CCOC(C)C4)nc23)cccc1C(F)(F)F (stereo not drawn) [GSK2344444] | 0%
Fc1ccc(-c2ncn(CCCN3CCOCC3)c2-c2ccccn2)cc1 [SB-211742] | 5%
Cc1c2ccc(N(C)c3ccnc(Nc4cccc(S(N)(=O)=O)c4)n3)cc2nn1Cc1ccccc1.Cl.Cl [GW787226] | 0%
CC(C)(C)n1cnc2c(N)ncnc21 [SKF-97359] | 0%
COCCNC(=O)c1ccc(-c2cc(C(=O)NC3CC3)cc(F)c2C)cc1 [GW868318] | 0%
Cc1cccc(-c2nc(Nc3ccc4ncsc4c3)c3ccccc3n2)n1 [GW867588] | 0%
CN(C(=O)c1ccc(-c2cc(-c3c[nH]nc3-c3ccccn3)ccn2)cc1)C1CCOCC1 [GW810083] | 5%
Cc1ccc(NC(=O)c2ccnc(N3CCN(C)CC3)c2)cc1-c1ccc(C(=O)NCC2CC2)cc1 [GW775604] | 0%

These compounds were tested on CSNK1G2. Conditions: concentration: 1 μM, replicates: in singlicate; n = 1.

Compound | %Inh
O=c1cc(N2CCOCC2)nc2n(Cc3cccc(Cl)c3Cl)c(C3CC3)nn12 [GSK2358994] | 5%
CCc1nc(-c2cccc(C)c2)c(-c2ccnc(NCc3ccccc3)c2)s1 | 0%
COc1cc2c(cc1OCCN1CCN(C)CC1)ncc1c3ccc(C#N)cc3[nH]c21 | 0%
NCC(NC(=O)c1cc(-c2cn[nH]c2)c(-c2ccnc3[nH]ccc23)s1)c1ccccc1.O=C(O)C(F)(F)F.O=C(O)C(F)(F)F (stereo not drawn) [GSK1325775] | 90%
O=c1cc(N2CCOCC2)nc2n(Cc3cccc4ccccc34)ccn12 [GSK2333389] | 0%
O=C(Nc1n[nH]c2cc(-c3cccc(F)c3)ccc12)C1CC1 [SB-735464] | 0%
C[C@@H](Oc1cc(-n2cnc3ccc(NC(=O)NC(C)(C)C)cc32)sc1C(N)=O)c1ccccc1Cl [GSK346294] | 0%
Cn1ccc2ncnc(Oc3ccc(NC(=O)Nc4ccncc4)c(Cl)c3)c21 | 0%
Nc1nc(-c2ccc3c(N)n[nH]c3c2)cc(N2CCCC2)n1 [GSK2227430] | 0%
O=C(NOCC1CC1)c1ccc(F)c(F)c1Nc1ccc(I)cc1Cl | 0%
Cn1cc(-c2ccc3c(c2)CCN3C(=O)Cc2ccccc2Cl)c2c(N)ncnc21 [GSK2608885] | 3%
COc1ccc(S(=O)(=O)NC2CCN(c3cc(C)nc(Nc4cccc(C#N)c4)n3)CC2)cc1.O=C(O)C(F)(F)F [GSK1653539] | 0%
Cc1ccc(C(=O)NCC(N)=O)cc1-n1c(C)cc(OCc2ccc(F)cc2F)c(Br)c1=O | 10%
N#Cc1ccc(-c2cc(-c3c[nH]nc3-c3ccccn3)ccn2)cc1 [GW693028] | 0%
Fc1ccc(-c2ncn(CCCN3CCOCC3)c2-c2cccnc2)cc1 [SB-211743] | 0%
COc1cc2ncn(-c3cc(OCc4sccc4Cl)c(C(N)=O)s3)c2cc1OC [GSK448459] | 0%
O=C(NCCNc1ccnc(Nc2ccc(F)cc2)n1)c1cc2ccccc2s1 [GSK1379874] | 0%

Compound | %Inh
CCc1ccnc(/C=C/c2n[nH]c3cc(Sc4ccccc4C(=O)NC)ccc23)c1 | 0%
Cc1nnc(-c2ccc3ncc(-c4ccc(S(C)=O)cc4)n3c2)o1 (stereo not drawn) | 5%
CCn1cnc2c(N)ncnc21 [GW345098] | 0%
Nc1nccc(-c2c(-c3ccc(F)cc3)ncn2C2CCN(CC(F)(F)F)CC2)n1 [SB-236560] | 1%
O=C(NCCNc1ccnc(Nc2ccc(F)cc2)n1)Nc1ccccc1F [GSK1379880] | 0%
O=c1cc(N2CCOCC2)nc2n(Cc3cccc(C(F)(F)F)c3)ccn12 [GSK2297543] | 0%
COc1ccc(Nc2nccc(N3CCC(NC(=O)Nc4cc(C)ccc4C)C3)n2)cc1 (stereo not drawn) [GSK1379741] | 0%
O=C1NC(=O)C(N2CCc3ccccc32)=C1c1cccc(Cl)c1 [SB-408010] | 0%
Cc1c(Cn2c(C)nn3c(=O)cc(N4CCOC(C)C4)nc23)cccc1C(F)(F)F (stereo not drawn) [GSK2344444] | 0%
Fc1ccc(-c2ncn(CCCN3CCOCC3)c2-c2ccccn2)cc1 [SB-211742] | 0%
Cc1c2ccc(N(C)c3ccnc(Nc4cccc(S(N)(=O)=O)c4)n3)cc2nn1Cc1ccccc1.Cl.Cl [GW787226] | 0%
CC(C)(C)n1cnc2c(N)ncnc21 [SKF-97359] | 0%
COCCNC(=O)c1ccc(-c2cc(C(=O)NC3CC3)cc(F)c2C)cc1 [GW868318] | 4%
Cc1cccc(-c2nc(Nc3ccc4ncsc4c3)c3ccccc3n2)n1 [GW867588] | 0%
CN(C(=O)c1ccc(-c2cc(-c3c[nH]nc3-c3ccccn3)ccn2)cc1)C1CCOCC1 [GW810083] | 0%
Cc1ccc(NC(=O)c2ccnc(N3CCN(C)CC3)c2)cc1-c1ccc(C(=O)NCC2CC2)cc1 [GW775604] | 0%
